# In PubChem BioAssay (Tox21):
# Inconclusive results are not listed. Entries that show only a call come without a potency. Unmarked numbers belong to inactive results. The source made the active and inactive calls. The call rests on the fitted dose curve.
# Assay: qHTS assay to identify small molecule agonists of H2AX - cell viability counter screen (AID 1224847); further: nearly all actives have a fitted effect of over 30% in size; on activity change, negative = cytotoxicity: top concentration of the series differs between compounds
# Conditions: CHO-K1 viability, CellTiter-Glo luminescence, 3 h; series mostly up to 154 µM
# Description: National Center for Advancing Translational Sciences [NCATS]
# NIH Chemical Genomics Center [NCGC]
# U.S. Environmental Protection Agency [EPA]
# National Institutes of Environmental Health Sciences [NIEHS]
# National Toxicology Program [NTP]
# U.S. Food and Drug Administration [FDA]
# HTRF phospho-H2AX (Ser139) assay (Cisbio Bioassays, US) enables the quantitative detection of the histone variant H2AX when phosphorylated on serine 139. When double-stranded DNA breaks, either by ionizing radiation or endogenous physiological processes, H2AX becomes phosphorylated at Ser139. This phospho-Ser139 serves as a sensitive biomarker for the detection of such breaks, localizing the site of DNA repair. So, HTRF phospho-H2AX Ser139 is a pertinent assay to study genome stability, the cell cycle, DNA repair, and it serves as a biomarker for cancer, and to understand aging. Wild type CHO-K1 cells were used to identify the inducers of Phospho-H2AX Ser 139 from the Tox21 compound collections. Also cytotoxicity of the Tox21 10K compound library against the CHO-K1 cell line was tested by measuring the cell viability using CellTiter-Glo assay (Promega, Madison, WI).
# Tox21 Assay Protocol Summary:
# The CHO-K1 cells suspended in culture medium containing 10% FBS were dispensed at 1000 cells/ 3 ul/well in 1536-well white wall/solid bottom plates (Greiner Bio-One North America, NC) using a Multidrop Combi (Thermo Fisher Scientific Inc., Waltham, MA). After the assay plates were incubated at 37C overnight, 23 nl of compounds at 15 concentrations (from 5-48 columns) or positive control (from 1 to 4 columns) were transferred to the assay plates using a Pintool station (Wako, San Diego, CA) into each well resulting in a final DMSO concentration of 0.76%. After 3hr incubation at 37C, 3 uL/well CellTiter-Glo luminescent cell viability reagent (Promega Corporation, Madison, WI) was added using a Flying Reagent Dispenser (FRD) (Aurora Discovery, CA). After incubation at room temperature for 30 min, the luminescence intensity was read using a ViewLux plate reader (PerkinElmer, Waltham, MA).
# Potency means the concentration at half of the fitted maximal effect.
SMILES,Potency,"activity change, negative = cytotoxicity"
O=C(c1ccc(O)c(O)c1)c1ccc(O)cc1O,inactive,
O=C(O)Cc1ccccc1Nc1c(Cl)cccc1Cl,inactive,
CCN(CC)C(=O)c1cc(S(=O)(=O)Cc2ccccc2)c(N2CCC(c3ccccc3)CC2)cc1N(CC)CCN(C)C,31.5 µM (active),
COCCOc1cc2cc(C(=O)NC3CCN(C(C)C)CC3)n(CC(=O)Nc3ccc(Cl)cn3)c2cn1,inactive,
O=C(O)[C@H](O)[C@@H](O)[C@H](O[C@@H]1O[C@H](CO)[C@H](O)[C@H](O)[C@H]1O)[C@H](O)CO,inactive,
O=C1CCc2ccc(OCCCCN3CCN(c4cccc(Cl)c4Cl)CC3)cc2N1,55.2 µM (active),
CCC(C)[O-].CCC(C)[O-].CCOC(=O)/C=C(/C)[O-].[Al+3],inactive,
CC(C)NC[C@@H](O)COc1ccc(CC(N)=O)cc1,inactive,
COc1cc(C)ccc1O,inactive,
COc1cc2nc(N3CCN(C(=O)c4ccco4)CC3)nc(N)c2cc1OC,,-2.17% [at 31.6 µM]
CCCC(=O)OCCc1ccccc1,inactive,
C1CCC(SSC2CCCCC2)CC1,inactive,
CN(C)Cc1cc(C(C)(C)C)c(O)c(C(C)(C)C)c1,inactive,
OC/C=C/CO,inactive,
Nc1nc(N)nc(-c2cc(Cl)ccc2Cl)n1,inactive,
Cc1c(F)c(N2CCNC(C)C2)cc2c1c(=O)c(C(=O)O)cn2C1CC1 (stereo not given),inactive,
CC(C)(C)CC(C)(C)c1ccc(Nc2ccc(C(C)(C)CC(C)(C)C)cc2)cc1,,0.45% [at 14 µM]
CCC(=O)C(=O)CC,inactive,
O=C1CCCCCCCCCCCCCCCO1,inactive,
CCCCC/C=C\C/C=C\CCCCCCCC(=O)O,inactive,

SMILES,Potency,"activity change, negative = cytotoxicity"
Cc1ccc(-c2ccccc2)cc1,inactive,
O=C(O)c1ccc2cc(C(=O)O)ccc2c1,inactive,
Cc1c2ccccc2c(C)c2c1ccc1ccccc12,inactive,
COc1ccc(NC(=O)CC(C)=O)cc1,inactive,
O=C(O)c1cc(N=Nc2ccc([N+](=O)[O-])cc2)ccc1O,inactive,
CC1=Nc2ccccc2C1(C)C,89.9 µM (active),
CCCCCCC1CCCC(=O)O1 (stereo not given),inactive,
CC(=O)Oc1cc2c(s1)CCN(C(C(=O)C1CC1)c1ccccc1F)C2 (stereo not given),inactive,
O=c1oc2cc(O)ccc2c2oc3cc(O)ccc3c12,inactive,
CCc1cccc(CC)c1NC(=O)CN(CC(=O)O)CC(=O)O,inactive,
[Cl][Pt-2]([Cl])([Cl])[Cl],inactive,
CCCCCCCCCCCCOCCOCCOCCOCCOCCOCCOCCOCCOCCO,55.2 µM (active),
O=C(Nc1ccc2c(O)c(N=Nc3ccc(N=Nc4ccc(S(=O)(=O)O)cc4)cc3)c(S(=O)(=O)O)cc2c1)c1ccccc1,50.5 µM (active),
CCOC(=O)NNc1ccc(N(CC)CC(C)O)nn1 (stereo not given),inactive,
CCCCCc1ccc(Cl)cc1,inactive,
Cc1nc(-c2ccc(Cl)cc2)oc1COC(C)(C)C(=O)O,inactive,
Cc1ccc(C)cc1,inactive,
CCCC[P+](C)(CCCC)CCCC,inactive,
CCCC1CCC(=O)CC1,inactive,
CC(C)(C)c1ccc(C(O)CCCN2CCC(C(O)(c3ccccc3)c3ccccc3)CC2)cc1 (stereo not given),34.8 µM (active),
